# Compounds with a hit are over-represented: about 2.1% of the library has one in this group of screens.
# FUS suppressor: FUS proteinopathy suppression in yeast | S. cerevisiae FUS-expressing, growth rescue, OD600, 24 h | Potency, µM (titrated, usually from 76.6 µM), hits mostly activators | hit rate 0.24% among 390,000 | AID 1347120;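 further: plate controls were DMSO vehicle for no effect and reference control for full effect; nearly all actives have a fitted effect of over 55% in size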
#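 Read-out: OD at 600 nm after 24hr at 30C, reporting rescue of FUS-induced yeast toxicity. Cells at OD 0.005 in galactose (2%) minimal medium; compounds tested in a dilution series; CP55940 titration from 92uM final as control.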
# Abeta rescue: A-beta toxicity reversal in yeast. yeast expressing A-beta42, growth rescue, OD600, 48 h; response scale: 0% DMSO, 100% iron-clioquinol control. Potency, µM (highest dose often 46.1 µM), usual class: activators. hit rate 0.063% among 410,000. AID 1347071; further: nearly all actives have a fitted effect of over 55% in size
#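 Yeast growth medium received pinned compounds, then yeast cells expressing toxic A-beta were added; plates incubated at 30 C for 48 hr. Growth read as absorbance at 600 nm, normalized to DMSO and equimolar FeCl3 plus clioquinol controls.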
# TDP43 rescue: rescues yeast growth from TDP-43 toxicity; TDP-43 expressing yeast growth rescue, BacTiter-Glo, 24 h; Potency, µM (series often up to 46.1 µM), without a hit: top-dose growth rescue (activation), actives largely listed as activators; hit rate 1.8% among 410,000; further: % of control where 0% means no effect; nearly all actives have a fitted effect of over 50% in size
#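 Luminescence from BacTiter-Glo reports growth of TDP-43-expressing yeast after 24 hr at 30 deg C with compound. Cells were raffinose-pregrown to mid-log, then seeded in galactose medium at OD600=0.02.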
# aSyn rescue: alpha-synuclein toxicity inhibition in yeast. Yeast expressing alpha-synuclein, growth rescue, BacTiter-Glo, 24 h. Potency, µM (series often up to 46.1 µM), without a hit: top-dose growth rescue (activation), hits mostly activators. hit rate 0.14% among 370,000. AID 652106; further: % of control where 0% means no effect; nearly all actives have a fitted effect of over 65% in size
#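 Galactose-induced alpha-syn yeast (OD600=0.02, raffinose-pregrown) + pinned cpd, 24 hr, 30 deg C; growth by BacTiter-Glo luminescence. Growth restoration scores as activation.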
# * marks the source's active call; other numbers are inactive results; i = inactive; ? = inconclusive; . = not tested or not shown; [ ] = dose if it differs, or a comment. The call rests on the fitted dose curve; in most records, active means well fitted curve in the direction sought with a large enough effect; inconclusive means small, poorly fitted or top-dose-only effect, or another doubt; inactive means no such curve, though single readings can be large; an effect the other way counts as inactive or inconclusive. Potency means the concentration at half of the fitted maximal effect.
SMILES,FUS suppressor,Abeta rescue,TDP43 rescue,aSyn rescue
O=C(Nc1cccc(NC(=O)c2ccccc2Cl)c1)c1cccs1,i,i,22.4µM*,-17.4%
CCOc1ccc(N(CC(=O)Nc2c(C)n(C)n(-c3ccccc3)c2=O)S(=O)(=O)c2cccs2)cc1,i,.,.,.
O=S(=O)(Nc1cc(Br)cc2cccnc12)c1cccc2ccccc12,.,.,.,25.1µM*
O=C(Nc1ccccc1Cl)OC1CC2CC1[C@H]1CCCCN1[C@H]2Cc1ccccc1 (stereo not given in full),i,.,.,.
Cc1cccc(/C=N/n2c(COc3ccccc3)n[nH]c2=S)c1,i,i,29.3%,0.7%
CN1C(=O)c2ccccc2N(C)C1c1cccs1 (stereo not given),i,i,13.9%,11.1%
O=C(N/N=C\C=C\c1ccco1)c1cc(-c2ccc3ccccc3c2)n[nH]1,?,i,16.4%,17.8µM*
COc1cc(F)cc(-c2ccc3c(c2)c(-c2cccs2)c(-c2cc(OC)cc(OC)c2)n3C)c1,i,i,7.0%,-1.2%
O=C(CCS(=O)(=O)c1nc(-c2ccc3c(c2)OCO3)cc(C(F)(F)F)n1)Nc1ccccc1F,i,i,22.4µM*,.
CCOC(=O)CSC1=NC(=O)/C(=C/c2ccc(Br)cc2)S1,i,i,11.2µM*,-31.3%
O=C(Cn1cnc2c(oc3ccccc32)c1=O)Nc1ccccc1C(F)(F)F,i,i,0.0%[9.22 µM],.
C[C@@H]1CCCCO[C@@H](CN(C)S(=O)(=O)c2ccccc2)[C@@H](C)CN([C@H](C)CO)C(=O)c2cc(NS(=O)(=O)c3ccc(F)cc3)ccc2O1,14.1µM*,i,20.6%,-2.2%
Cc1ccc(C(=O)Nc2nc(-c3ccccn3)cs2)cc1S(=O)(=O)N1CCOCC1,i,i,?,12.6µM*
Cc1ccc(S(=O)(=O)NC(Cc2ccccc2)C(=O)NN)cc1 (stereo not given),i,i,2.2%,-1.3%
Cc1cc(C)n2nc(SCc3cccc(F)c3)nc2n1,i,i,17.8µM*,0.2%
NC(=O)CSc1nc2ccccc2n1Cc1ccccc1F,i,i,23.4%,?
CN1C(c2ccccc2)=NO[C@]1(C)c1ccccc1,i,i,7.3%,-2.5%
Cc1cc(Cl)nc2nc(Cl)ccc12,.,.,.,-4.0%
COc1cc2nc(Cl)nc(NC(C)C)c2cc1OC,.,.,.,0.3%
CCOC(=O)c1nnc(-c2cccs2)nc1Oc1ccccc1C(=O)OC,i,i,-3.0%,10.8%
O=C1Nc2ccccc2C(=O)C1(Cl)Cc1ccccc1 (stereo not given),i,i,35.5µM*,-51.8%
NC(=O)c1ccc(-c2ccc(Br)cc2)o1,i,i,12.6µM*,-0.2%
O=C(NCC1CCCO1)C(c1ccc(F)cc1)N(CC1CCCO1)C(=O)c1ccc(-c2ccccc2)[nH]1 (stereo not given),i,i,7.0%,-9.4%
Cc1cc(OCC(=O)N(C)Cc2ccccc2)ccc1Cl,i,i,11.2µM*,3.9%
CC(C)(C)NC(=O)C(c1ccc(C(F)(F)F)cc1)n1c(=O)c(-c2cc3ccccc3[nH]2)nc2ccccc21 (stereo not given),i,?,?,7.08µM*
SMILES,FUS suppressor,Abeta rescue,TDP43 rescue,aSyn rescue
CCN(C(=O)c1cc2c(=O)n3ccccc3nc2s1)C1CCCCC1,i,i,17.8µM*,0.7%
O=C(c1cc(COc2ccc(F)cc2Cl)on1)N1CCSCC1,i,i,?,7.3%
O=C(Nc1ccccn1)c1cccc(S(=O)(=O)N2CCCCC2)c1,i,i,16.3%,8.1%
COc1ccccc1N1CCN(C(=O)Nc2cccc(Cl)c2)CC1,i,i,-4.5%,5.9%
CC(Sc1nc2ccccc2s1)C(=O)Nc1nnc(C(C)C)s1 (stereo not given),i,i,25.1µM*,7.0%
O=C(O)c1cccc2c1C(=O)N(CC1CCCO1)C2 (stereo not given),i,i,18.2%[9.22 µM],0.5%
O=C(Cn1cc(SCc2ccc(C(F)(F)F)cc2)c2ccccc21)N1CCCC1,?,i,35.5µM*,.
O=C(CN1C(=O)CC(c2ccccc2)=Nc2ccccc21)Nc1ccc(Br)cc1,i,i,-5.2%,.
O=c1cc2c(nn1Cc1ccccc1)-c1ccccc1CC2,i,i,18.6%,5.8%
CCCCn1c(N)c(N(CCOC)C(=O)c2oc3ccc(Br)cc3c2C)c(=O)[nH]c1=O,15.8µM*,i,1.7%,-2.9%
COc1ccc(NC(=O)c2sccc2-n2cccc2)cc1,i,i,12.6µM*,-3.0%
COc1ccc(OC)c(NC(=O)C2C3CCC(C3=C(C)C)C2C(=O)O)c1 (stereo not given),i,i,15.8µM*,2.9%
COCCn1cnnc1SCC(=O)Nc1sc2c(c1C#N)CCC2,.,i,3.6%,-0.5%
O=C(Nc1ccc(Cl)c(C(F)(F)F)c1)N1CCCC(O)C1 (stereo not given),i,i,-3.0%,5.5%
Cc1ccc(-c2c(C(=O)N(C)Cc3ccccc3)oc(=O)c3ccccc23)cc1,?,i,12.6µM*,0.3%
Cc1ccc(NC(=O)c2ccc(NC(=O)N3CCSc4ncccc43)cc2)cc1Cl,i,i,5.4%,.
O=C(c1ccc(COc2ccccc2)o1)N1CCN(S(=O)(=O)c2ccccc2Cl)CC1,i,i,15.8µM*,0.5%
CCCCn1c(SCC(=O)Nc2cc(NC(=O)c3ccco3)ccc2C)nc2ccccc2c1=O,31.6µM*,i,-9.6%,-2.2%
Cc1ccc(S(=O)(=O)N2CCCC2C(=O)N2CCc3ccccc3C2)cc1C (stereo not given),i,.,.,.
NC(Cc1ccc(C(F)(F)F)cc1)c1csc(NC(=O)NCCc2ccccc2)n1 (stereo not given),22.4µM*,i,0.0%,-36.5%
CC1CCCCC1Nc1nc2ccc(Cl)cc2n2cnnc12 (stereo not given),i,i,12.6µM*,9.9%
O=C(CSc1nc2sc3c(c2c(=O)n1-c1ccc(Cl)cc1)CCCC3)c1ccccc1Cl,i,.,.,.
CCc1ccc(NS(=O)(=O)c2ccc3[nH]cc(C(=O)NC4CCCC4)c(=O)c3c2)cc1,28.2µM*,i,11.2%,.
Cc1nc(SCC(N)=O)[nH]c(=O)c1C,i,.,.,.
O=C(Nc1nc2ncccn2c1-c1ccc(F)cc1)c1ccc(F)cc1,i,.,.,.
SMILES,FUS suppressor,Abeta rescue,TDP43 rescue,aSyn rescue
CCC(C)C(=O)Nc1nc(C)c(-c2csc(Nc3ccc(Cl)cc3)n2)s1 (stereo not given),?,i,28.4%,4.4%
CN=C(Nc1cccc(Cl)c1)SC1CC(=O)N(c2ccc(OC)cc2)C1=O (stereo not given),i,8.91µM*,29.3%[9.22 µM],?
O=Cc1ccc(N2Cc3ccccc3C2)cc1,i,i,3.16µM*,2.3%
COC(=O)c1cc(-c2cc(F)cc(OC)c2)c(=O)n2c1CCC2,i,.,.,.
COC(=O)N1C(=O)[C@](c2ccc(OC)cc2)(C(C)C)N1C(=O)OC,i,i,17.8µM*,19.1%
CCCCCC(=O)NC1CCCCN(Cc2ccc(Cl)cc2)C1=O (stereo not given),i,.,.,.
O=C1CCC[C@H]2C[C@H](NCc3cccc(I)c3)CC[C@]23CCCN13,i,.,.,.
CCc1ccc(OCC(=O)NCCc2ccc3c(c2)OCCO3)cc1,i,i,31.6µM*,7.8%
